# GSTO1 counter: inhibitors of recombinant GSTO1, primary screen, counter-screen for RBBP9 inhibitor project, biochemical, fluorescence polarization; Glutathione S-transferase omega-1 (Homo sapiens), P78417; 300,000 tested, 1.1% active; activity-based probe fluorescence polarization; inhibition, % at 5.96 µM;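 active = inhibition above the campaign mean inhibition plus 3 SD, cut at about 35% in these data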;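 note: 0% = GSTO1-1 with DMSO and 100% = wells lacking GSTO1-1 enzyme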
# Target sequence (P78417 whole entry, looked up): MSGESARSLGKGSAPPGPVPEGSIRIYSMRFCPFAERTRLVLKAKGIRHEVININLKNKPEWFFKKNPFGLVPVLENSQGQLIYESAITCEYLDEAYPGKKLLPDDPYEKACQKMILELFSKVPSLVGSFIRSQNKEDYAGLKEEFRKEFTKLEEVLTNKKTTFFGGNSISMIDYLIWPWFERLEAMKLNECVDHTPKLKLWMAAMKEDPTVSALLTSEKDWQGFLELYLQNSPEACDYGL
# LYPLA1 inh: LYPLA1 inhibitors, primary screen, counter-screen for PME1 inhibitor project, biochemical, fluorescence polarization, FP-Rh probe ABPP; recombinant LYPLA1; 320,000 tested, 0.16% active; inhibition, % at 5.9 µM;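 active = inhibition above the mean of all tested compounds plus 3 SD, set per campaign, cut at about 14% in these data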;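 note: inhibitors block serine hydrolase probe labeling of LYPLA1 so polarization falls; 0% = enzyme with DMSO and 100% = wells lacking LYPLA1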
# LYPLA2 inh: LYPLA2 inhibitors, primary screen, counter-screen for PME1 inhibitor project, biochemical, fluorescence polarization, FP-Rh probe ABPP | 320,000 tested, 0.38% active | inhibition, % at 5.9 µM | recombinant LYPLA2 | Acyl-protein thioesterase 2 (Homo sapiens), O95372;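 active = inhibition above the screen-wide mean plus 3 SD, limit set per campaign, cut at about 26% in these data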;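 note: 0% = LYPLA2 with DMSO and 100% = wells lacking LYPLA2 enzyme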
# PME-1 primary: PME-1 inhibitors via competitive probe labeling, primary screen, biochemical, fluorescence polarization, FP-Rh probe, HTS. recombinant PME-1. inhibition, % at 5.9 µM. Protein phosphatase methylesterase 1 (Homo sapiens), Q9Y570. 320,000 tested, 0.53% active. AID 2130, 2009;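 active = inhibition above the campaign mean of all compounds plus 3 SD, cut at about 26% in these data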;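 note: competitive labeling of PME-1 active site by serine hydrolase directed probe; 0% = PME-1 with DMSO and 100% = wells lacking PME-1 enzyme; inhibitors block probe labeling so polarization falls and inhibition rises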
# Target sequence (Q9Y570 whole entry, looked up): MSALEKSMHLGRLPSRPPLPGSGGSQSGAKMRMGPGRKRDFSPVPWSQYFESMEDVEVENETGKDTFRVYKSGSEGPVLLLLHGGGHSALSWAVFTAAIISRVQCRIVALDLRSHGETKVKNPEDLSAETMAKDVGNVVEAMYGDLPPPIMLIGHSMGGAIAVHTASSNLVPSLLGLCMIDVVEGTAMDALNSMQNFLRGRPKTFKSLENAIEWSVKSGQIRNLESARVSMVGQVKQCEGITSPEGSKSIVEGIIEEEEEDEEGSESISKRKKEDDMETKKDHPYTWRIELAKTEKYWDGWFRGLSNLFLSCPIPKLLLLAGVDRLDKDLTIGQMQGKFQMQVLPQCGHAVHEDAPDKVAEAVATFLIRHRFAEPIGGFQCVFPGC
# Fam108B counter: mouse Fam108B serine hydrolase inhibitors, primary screen, counter-screen for RBBP9 inhibitor project, biochemical, fluorescence polarization. 300,000 tested, 0.33% active. inhibition, % at 9.51 µM. recombinant Fam108B, FP-Rh probe fluorescence polarization;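 active = inhibition above the screen mean inhibition plus 3 SD, computed separately per campaign, cut at about 18% in these data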;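 note: inhibitors lower polarization as less probe binds the enzyme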
# PAD4 inh: human PAD4 inhibitors, primary screen, biochemical, fluorescence polarization, 1536-well format; Protein-arginine deiminase type-4 (Homo sapiens), Q9UM07; recombinant PAD4, RCA probe fluorescence polarization; inhibition, % at 6.36 µM; 330,000 tested, 0.41% active; AID 485272, 2010;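 active = percent inhibition above a cutoff equal to the mean of all tested compounds plus 3 SD, cut at about 15% in these data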;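 note: 0% = PAD4 with RCA probe and DMSO and 100% = probe without PAD4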
# LYPLA2 confirm: LYPLA2 inhibitors, retest, confirmation, counter-screen for PME1 inhibitor project, biochemical, fluorescence polarization, FP-Rh probe ABPP; 1,100 tested, 72% active; AID 2232, 2010; inhibition, % at 5.9 µM; recombinant LYPLA2; shares compounds with LYPLA2 inh;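 active = mean inhibition across replicates above the hit cutoff set in the primary screen, cut at about 26% in these data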;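 note: blocked labeling of the enzyme by serine hydrolase FP-Rh probe lowers polarization; 0% = enzyme with DMSO and 100% = wells lacking LYPLA2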
# LYPLA2 ABPP: LYPLA2 inhibitors in proteome, late-stage follow-up, gel-based competitive ABPP, fluorescence, assay provider; inhibition, % at 20 µM; rhLYPLA2 in mouse brain proteome, gel ABPP FP-Rh; shares compounds with LYPLA2 inh; AID 652029, 2013; 150 tested, 30% active;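 active = inhibition of LYPLA2 enzyme probe labeling above about 50%, limit read from the data; inactive = inhibition below that limit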;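 note: loss of FP-Rh probe labeling of the LYPLA2 gel band measured as band density; 0% = DMSO only control band and 100% = blank gel background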
# * marks the source's active call; other numbers are inactive results; nt = not tested or not shown. Sampled rows, rich in hits. Any-hit rate of the full collection: about 1.8%.
SMILES,GSTO1 counter,LYPLA1 inh,LYPLA2 inh,PME-1 primary,Fam108B counter,PAD4 inh,LYPLA2 confirm,others
COc1ccc(N2CCN(C(=O)c3ccc(NC(=O)C4=CSCCO4)cc3)CC2)cc1,-4.2,-4.1,34.8*,4.9,0.8,6.3,38.1*,
CCc1ccc(C(=O)COC(=O)c2cc([N+](=O)[O-])ccc2NCCO)cc1,11.7,-3.1,26.9*,6.7,-1.0,-1.3,19.6,
C=CCn1c(SCC(=O)Nc2ccc(Br)cc2)nc(O)c(CC)c1=O,9.2,-2.1,4.8,4.5,5.2,2.7,nt,
Cc1cc(C)c2[nH]c(O)c(N=Nc3ccc(C(=O)O)cc3)c2c1,-0.1,3.1,1.6,5.3,0.1,-1.8,nt,
O=C(Nc1cc(S(=O)(=O)N2CCCCC2)ccc1N1CCOCC1)c1cc(=O)[nH]c2ccccc12,2.1,-1.8,31.6*,2.8,0.6,1.7,26.6*,
C[C@@H](NC(=O)C(=O)c1c[nH]c2ccccc12)c1ccccc1,-2.9,2.2,5.5,4.6,-2.9,3.8,nt,
COc1ccc2nc(NC(=O)c3ccccc3O)sc2c1,8.0,-6.9,-14.1,-84.6,5.5,-4.3,nt,
CCCN(CCC)C(=O)c1ccc2c(c1)S(=O)(=O)c1ccccc1C2=O,-2.6,5.0,31.2*,4.8,-1.0,3.9,19.5,
O=C(O)CC1(CC(=O)Nc2ccc(C(F)(F)F)cc2)CCCC1,-9.8,0.9,4.6,1.0,-5.0,-5.2,nt,
Cc1nn(-c2ccccc2)c(C)c1C(=O)OCC(=O)Nc1ccccc1,nt,3.1,39.0*,4.5,nt,5.8,25.2,
CC(C)c1ccc(NC(=O)NCc2ccccn2)cc1,1.7,4.0,27.9*,5.1,0.4,5.2,-1.9,
COc1ccc(N2CCN(C(=O)Cc3ccc(-n4c(=O)[nH]c5ccccc5c4=O)cc3)CC2)cc1,1.2,9.8,56.7*,0.3,5.5,4.9,51.5*,LYPLA2 ABPP=28.0
C/C(CCC(C)C)=N\NC(=S)Nc1cc(S(=O)(=O)N2CCOCC2)ccc1N1CCOCC1,-8.5,6.1,28.2*,5.5,3.8,-1.8,62.1*,
COc1ccc(/C=N/N2CCN(Cc3ccc(C)cc3)CC2)cc1Br,-0.2,5.3,26.1*,-1.7,0.6,-0.3,21.4,
Cc1cccc(NC(=O)CN2C(=O)COc3ccc(Cl)cc32)c1C,5.2,-2.1,-0.2,-2.7,0.2,0.6,nt,
Fc1ccc(CSc2ncnc3ccccc23)cc1,0.4,0.1,26.1*,6.3,0.5,2.6,25.9*,
O=C(NCCNc1ccc([N+](=O)[O-])cc1C(F)(F)F)c1ccccc1F,2.2,-7.0,27.1*,-5.0,-5.6,0.8,25.6,
Cc1noc(C)c1S(=O)(=O)Nc1ccc(C(=O)N2CCN(c3cccc(Cl)c3)CC2)cc1,-27.2,5.3,30.3*,1.3,6.4,-2.7,24.6,
CCCC(=O)Nc1ccc(NC(=S)NC(=O)c2ccccc2[N+](=O)[O-])cc1,-0.7,2.2,29.7*,2.4,3.2,-3.6,31.1*,
CC(=O)c1ccc(Nc2ccc(-c3ccccc3F)nn2)cc1,2.5,-3.5,-9.7,-13.8,-1.1,-5.8,nt,
O=C1C2CCCN2C(=O)N1CCCCN1CCN(c2cccc(Cl)c2)CC1 (stereo unspecified),-0.3,1.5,39.3*,-1.6,1.0,-0.5,35.8*,
CN(C(=O)c1ccc(NC(=O)Cc2ccc(NC(=O)C3CCCN(C(=O)CCc4ccccc4)C3)cc2)cc1)C1CC1 (stereo unspecified),nt,6.2,57.8*,-3.2,nt,4.3,50.4*,LYPLA2 ABPP=46.0
COc1ccccc1NC(=O)CCn1c(=O)c2cccn2c2ccccc21,7.3,-2.3,26.1*,2.5,1.2,-0.5,-5.4,
Cc1ccc(S(=O)(=O)NCCC(=O)NCC(c2cccs2)N(C)C)cc1C (stereo unspecified),nt,1.0,10.3,6.5,nt,1.0,nt,
COCCNC(=O)c1sc2ncn(CC(=O)Nc3ccc(C)c(Cl)c3)c(=O)c2c1C,-3.5,2.4,50.0*,5.1,4.2,-1.7,47.4*,
SMILES,GSTO1 counter,LYPLA1 inh,LYPLA2 inh,PME-1 primary,Fam108B counter,PAD4 inh,LYPLA2 confirm,others
Cc1ccc(-c2noc(CCC(=O)N3CCN(c4cccc(C(F)(F)F)c4)CC3)n2)cc1,-6.2,0.1,42.1*,-3.6,3.5,-2.3,38.2*,
Cc1ccc(C(=O)O)cc1NC(=S)NC(=O)c1ccc(-c2ccc(Cl)cc2)o1,-4.5,1.6,5.9,0.4,-12.5,1.3,nt,
CCC12OC(=N)C(C#N)(C1C)C(C#N)(C#N)C(c1ccccc1)O2 (stereo unspecified),0.0,-2.1,0.7,-0.6,0.3,3.0,nt,
O=Cc1cccc(Oc2ccc([N+](=O)[O-])cc2[N+](=O)[O-])c1,5.3,0.1,41.5*,5.9,-2.6,0.5,27.2*,
C=CCNC1=C(Cl)C(=O)N(Cc2ccccc2)C1=O,25.4,1.2,1.2,0.0,1.9,1.1,nt,
O=[N+]([O-])c1ccc(N2CCCCC2)nc1N1CCCCC1,6.5,2.4,4.5,0.9,-0.3,-1.6,nt,
COC(=O)CCCC1=CC2=CC(=O)C(C)(OC(=O)c3ccco3)C(=O)C2=CO1 (stereo unspecified),29.6,1.6,4.9,5.4,6.3,14.7,nt,
COc1ccc(C(=O)NC(=S)Nc2ccc(Cc3ccncc3)cc2)cc1,2.0,-1.4,31.9*,1.4,-3.6,3.0,35.0*,
CN(C)c1cccc(C(=O)NNC(=O)CSc2ccccc2)c1,6.1,1.7,2.3,1.8,-2.0,0.1,nt,
C=CCn1c(SCC(=O)OCC)nc2cc(C(=O)NCc3ccco3)ccc2c1=O,5.0,-8.0,-13.3,1.7,-1.3,1.2,nt,
CCc1cc2c(-c3ccccc3)cc(=O)oc2cc1OCC(=O)NCC1CCC(C(=O)O)CC1 (stereo unspecified),-2.4,-0.6,2.1,-2.7,1.2,-2.4,nt,
CC(=O)NCCC(=O)N1CCCC(N2CCN(c3cccc(Cl)c3)CC2)C1 (stereo unspecified),3.1,0.5,0.4,1.2,-3.2,-2.1,nt,

# Source: PubChem BioAssay (The Scripps Research Institute Molecular Screening Center)
